How the values were obtained:
Assay in all cases: PBM binding z-score (relative to random genomic background probes); higher = stronger binding; sequences stand for … in GC…GCGATTGACAGCGTAGAATGAAGG
[1] = tested on: FXR:RXRa (NR concentration 270 nM, RXRa partner concentration 90 nM)
Outline: (§1)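 Scanned fluorescence from custom Agilent 4×180K protein-binding microarrays was regression-normalized. Binding z-scores use random background probes as reference. Ligand-free nuclear receptor dimers were incubated on the arrays for 1 h and detected with antibodies against each partner (one per run).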

[2] = tested on: LXRa:RXRa (NR concentration 270 nM, RXRa partner concentration 90 nM)
Outline: as §1

[3] = tested on: LXRa homodimer (NR concentration 270 nM)
Outline: as §1

[4] = tested on: LXRb:RXRa (NR concentration 270 nM, RXRa partner concentration 90 nM)
Outline: as §1

[5] = tested on: LXRb homodimer (NR concentration 270 nM)
Outline: as §1

[6] = tested on: PPARa:RXRa (NR concentration 270 nM, RXRa partner concentration 90 nM)
Outline: as §1

[7] = tested on: PPARg:RXRa (NR concentration 180 nM, RXRa partner concentration 90 nM)
Outline: as §1

[8] = tested on: PPARg:RXRa 270nM:90nM, anti-RXR (NR concentration 270 nM, RXRa partner concentration 90 nM)
Outline: as §1

[9] = tested on: PPARg:RXRa 30nM:10nM, anti-RXR (NR concentration 30 nM, RXRa partner concentration 10 nM)
Outline: as §1

[10] = tested on: PPARg:RXRa 90nM:30nM, anti-RXR (NR concentration 90 nM, RXRa partner concentration 30 nM)
Outline: as §1

[11] = tested on: PPARg:RXRa DBDmut IVT, anti-RXR (DBD mutation: RXRa K156A/R161A, NR concentration 270 nM, RXRa partner concentration 90 nM)
Outline: as §1

[12] = tested on: PPARg:RXRa IVT, anti-PPARg (NR concentration 270 nM, RXRa partner concentration 90 nM)
Outline: as §1

[13] = tested on: PPARg DBDmut:RXRa IVT, anti-PPARg (DBD mutation: PPARg1 K132A/R137A, NR concentration 270 nM, RXRa partner concentration 90 nM)
Outline: as §1

[14] = tested on: PPARg DBDmut IVT, anti-PPARg (DBD mutation: PPARg1 K132A/R137A, NR concentration 270 nM)
Outline: as §1

[15] = tested on: PPARg homodimer (NR concentration 180 nM)
Outline: as §1

[16] = tested on: PXR:RXRa (NR concentration 270 nM, RXRa partner concentration 90 nM)
Outline: as §1

[17] = tested on: PXR homodimer (NR concentration 270 nM)
Outline: as §1

[18] = tested on: RARa:RXR (NR concentration 270 nM, RXRa partner concentration 90 nM)
Outline: as §1

[19] = tested on: RARa homodimer (NR concentration 270 nM)
Outline: as §1

[20] = tested on: RARb:RXRa (NR concentration 270 nM, RXRa partner concentration 90 nM)
Outline: as §1

Row | Sequence | PBM binding z-score [1] | PBM binding z-score [2] | PBM binding z-score [3] | PBM binding z-score [4] | PBM binding z-score [5] | PBM binding z-score [6] | PBM binding z-score [7] | PBM binding z-score [8] | PBM binding z-score [9] | PBM binding z-score [10] | PBM binding z-score [11] | PBM binding z-score [12] | PBM binding z-score [13] | PBM binding z-score [14] | PBM binding z-score [15] | PBM binding z-score [16] | PBM binding z-score [17] | PBM binding z-score [18] | PBM binding z-score [19] | PBM binding z-score [20]
1 | GCCATTAGTTGAAAGGGCAACCGAATGATTCTCG | 0.121 | 0.648 | 0.0731 | 0.887 | -0.56 | 2.25 | 2.41 | 4.11 | 1.8 | 3.93 | 0.352 | 0.947 | 0.187 | -0.306 | 0.971 | 0.706 | 0.067 | 1.4 | -0.15 | 2.21
2 | TAGCCTAGGTCATTCAGGGGCCAGTACAGAAAGC | 4.86 | 4.11 | 0.86 | 3.16 | 0.986 | 3.6 | 2.29 | 2.39 | 0.132 | 1.25 | 1.84 | 2.77 | -0.186 | 0.258 | 1.6 | 2.52 | -0.228 | 3.86 | -0.153 | 3.9
3 | CCTTACGGGTCCCGAGGTTATAGCACGACGAGCG | 0.0402 | 0.394 | -0.262 | 0.124 | -0.6 | 0.95 | 0.635 | -0.283 | -0.617 | -0.745 | -1.26 | -0.545 | -0.471 | -1.66 | -0.111 | 0.32 | -0.277 | 0.482 | 0.138 | 0.514
4 | ATACCAAGGTGATCGTGAGGTCTTTGATACTAAC | 0.467 | 0.136 | 0.00658 | 0.0706 | -0.603 | 0.646 | 0.322 | 0.105 | -0.238 | -0.296 | 0.237 | 1.08 | 0.449 | 0.702 | 0.551 | 0.655 | -0.114 | 0.833 | 0.255 | 0.705
5 | CGTCGAAGGTCATAGGAGGTCAGTGAAGACAGAT | 7.63 | 7.68 | 5.14 | 6.27 | 0.859 | 5.98 | 5.54 | 6.05 | 3.04 | 4.92 | 3.11 | 4.45 | -0.37 | -0.169 | 4.08 | 6.79 | 3.47 | 5.95 | 2.11 | 5.41
6 | AGAATGAGGTTATACGTAGATCATGGAAGAAAGT | 2.28 | 2.35 | 0.00529 | 1.76 | 0.0323 | 3.28 | 2.34 | 2.58 | 1.01 | 1.79 | 3.69 | 2.6 | 1.46 | 0.947 | 1.21 | 1.25 | 0.482 | 1.77 | 0.298 | 1.53
7 | AGAATGAGGGCACGCTGAGTTGATAGCAGAGTAG | 1.27 | 1.11 | -0.448 | 0.487 | -0.735 | 2.7 | 2.69 | 2.62 | 0.921 | 1.87 | 5.59 | 4.73 | 1.66 | 0.551 | 0.535 | 1.48 | 0.452 | 1.18 | -0.371 | 2.62
8 | CCTCGGAGGACAACAGGAGGTTAGAGCTGCCAGA | -0.155 | -0.0847 | -0.064 | -0.556 | -0.957 | -0.226 | 0.177 | -0.821 | -0.597 | -0.982 | -0.279 | -0.491 | -1.7 | -1.73 | -0.214 | -0.222 | -0.363 | -0.127 | -0.352 | 1.32
9 | TGGCCTAGGTCAGATCGGGCCAGTATACGCTATA | 2.31 | 0.419 | -0.777 | 0.152 | -1.29 | 1.39 | 0.44 | 0.442 | -0.693 | -0.369 | -0.485 | 1.03 | -1.16 | -1.38 | -0.396 | 0.928 | -0.757 | 0.548 | -1.18 | 2.85
10 | AGAATGAGGTTATCCGTAGATCAGGGAAGAAAGT | 2.59 | 2.06 | -0.212 | 1.57 | -0.253 | 3.44 | 1.63 | 2.05 | 0.418 | 1.32 | 3.68 | 2.42 | 0.156 | 1.03 | 0.547 | 1.17 | 0.231 | 1.76 | 0.02 | 1.66
11 | CCAGACAGGTGAAACGTAACTCAGTCTGGTACGC | -0.253 | -0.0571 | -0.351 | -0.105 | -0.651 | 0.658 | 0.947 | 0.946 | -0.101 | 0.589 | 2.48 | 0.769 | -0.823 | -0.558 | 0.378 | -0.325 | -0.322 | 0.0493 | 0.128 | 0.621
12 | AGAACGAAGGCACGCTGAGTTGATAGCAGAGTAG | -0.877 | -0.66 | -0.838 | -1.06 | -0.997 | -0.367 | 0.622 | -0.693 | -0.318 | -0.476 | -0.47 | -0.214 | -0.0465 | -0.623 | -1.17 | -0.449 | -0.696 | -0.468 | -0.886 | -0.566
13 | GCGACTGGGGCATCAGCAGGGTACCATAACTTAA | -0.653 | -0.542 | -0.531 | 0.192 | -0.913 | 0.58 | 0.759 | 0.382 | -0.46 | -0.166 | 3.75 | 2.79 | -0.747 | -0.946 | -0.494 | -0.289 | -0.457 | -0.268 | -1.05 | 0.517
14 | GCAGACAGGTGAAACGCAGATAACTCAGGGTGGC | -0.337 | -0.00809 | -0.429 | -0.285 | -0.813 | 0.654 | 1.04 | -0.0865 | -0.367 | -0.137 | 1.09 | 0.225 | 0.243 | -0.959 | 0.214 | -0.239 | -0.278 | -0.0859 | -0.365 | 0.56

Reference: the supplement of paper PMC6555819
